Results as given in PubChem BioAssay AID1159580 (chemical genetic matrix, 2015).
Out of some 5,500 compounds screened, about 2,000 (36%) were called active. Roughly 18% stayed inconclusive and do not appear here. No stated cut-off is given here; in the data, active means normalized growth mostly below about 0.91 (no sharp cut-off); inconclusive means no clear call, values can overlap the other calls; inactive means mostly above about 0.92. The list shows a part of the results.

Assay: chemical genetic growth profiling, strain panel (AID 1159580);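 further: tested at 20 µM; growth read once vehicle control cultures reached saturation at 30 °C; 1 = growth at the plate median or of vehicle wells; lower values mean less growth of the strain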
Conditions: S. cerevisiae deletion strains, growth OD

Measured: normalized growth

CC12CCC3C(CCC4=C(O)C(=O)CCC43C)C1CCC2=O (stereo unspecified)
inactive: locus YAL013W, strain DEP1, hits give low values 1 | locus YAL040C, strain CLN3, hits give low values 0.99 | locus YCL061C, strain MRC1 (second series), hits give low values 0.998 | locus YDR363W, strain ESC2, hits give low values 0.984 | locus YER002W, strain NOP16, hits give low values 0.995 | locus YMR263W, strain SAP30, hits give low values 1 | locus YNL175C, strain NOP13, hits give low values 1.02 | locus YNL197C, strain WHI3, hits give low values 0.992 | locus YNL224C, strain SQS1, hits give low values 0.969 | locus YOR083W, strain WHI5 (second series), hits give low values 0.986 | locus YPL241C, strain CIN2, hits give low values 1.01
